Screening results (PubChem)
HT1080NT lethal – kills 2HG-producing HT-1080-NT fibrosarcoma cells | Potency, µM (highest dose often 46.1 µM), inactives show at the highest dose activity, negative = less viability, hits mostly cytotoxic | HT-1080-NT fibrosarcoma viability, CellTiter-Glo ATP luminescence, 48 h | actives 1.6% (n = 360,000);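 also: NT is the 2HG producing partner of a matched IDH1 knockdown line; 0% = DMSO-treated cells and -100% = media-only wells without cells; nearly all actives have a fitted effect of over 55% in size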
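750 cells/well, RPMI + 5% FBS; 2 h settle, compound pin-transfer, 48 h at 37 degrees C. CellTiter-Glo 10 min RT, luminescence. Normalized to DMSO and media-only wells.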
DT40 TDP1 no CPT – qHTS for Inhibitors of human tyrosyl-DNA phosphodiesterase 1 (TDP1): qHTS in cells in absence of CPT; AID 686978, 2013; DT40 Tdp1-/- hTDP1 cells, no CPT, ATP luminescence, 48 h; Potency, µM (top dose mostly 46.2 µM), inactives show at the highest dose activity change, negative = growth inhibition, hits mostly inhibitors; actives 15% (n = 420,000); also: % is scaled to controls: 0 for no effect and ±100 for the full control effect; nearly all actives have a fitted effect of over 55% in size
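Growth of hTDP1-complemented DT40 Tdp1-knockout cells is measured by ATP luminescence after at least 48 hr compound exposure at 37 °C, with DMSO substituting for the 20 nM CPT used in the parallel screen.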
TGFb SMAD3 inh – inhibitors of TGF-b signaling; HepG2 CAGA-GFP TGF-b/SMAD3 reporter, GFP fluorescence, 18 h; TGF-beta stimulated, 500 pg/mL final; Potency, µM (titrated, usually from 46.1 µM), for the others: at the top dose activity, negative = inhibition, usual class: inhibitors; actives 1.2% (n = 410,000); AID 588855; also: % is scaled to controls: 0 for no effect and ±100 for the full control effect; nearly all actives have a fitted effect of over 65% in size
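HEPG2 CAGA-GFP, 1000 cells/well; 2 h settle, 37 C; cpd via pin tool; TGF-b 500 pg/mL final; 18 h, 37 C; GFP imaging ex488/em500-530; %Activity normalised to -TGF-b and +DMSO controls; CRC fit, curve class.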
HT1080 IDH1KD tx – toxicity to HT-1080 IDH1 knockdown cells (counter line). HT-1080 IDH1 knockdown viability, ATP luminescence, 48 h. Potency, µM (titrated, usually from 46.1 µM), without a hit: top-dose activity, negative = toxicity, hits mostly cytotoxic. actives 2% (n = 360,000). AID 686971;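 also: 0% = DMSO wells and -100% = cell-free medium wells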
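Using the IDH1-knockdown HT-1080 line run in the same batch and compound series as the NT line, viability after 48 h at 37 °C was determined by CellTiter-Glo luminescence and expressed as % activity.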
TDP1 cell CPT – DT40-hTDP1 cell growth loss with CPT. chicken DT40 Tdp1-/-;hTDP1 cells + 20 nM CPT, ATP luminescence, 48 h. Potency, µM (top dose mostly 46.2 µM), inactives show top-dose activity change, negative = growth inhibition, actives largely listed as inhibitors. actives 12% (n = 420,000); also: % is scaled to controls: 0 for no effect and ±100 for the full control effect; nearly all actives have a fitted effect of over 55% in size
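Chicken DT40 Tdp1-/- cells complemented with human TDP1, 400 cells/well, exposed to compounds plus 20 nM camptothecin for at least 48 h at 37 C; viability read as ATP content by CellTiter-Glo luminescence.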
HepG2 viability – kills HepG2 cells in TGF-b inhibitor counter-screen | HepG2 CAGA-GFP viability, ATP luminescence, 18 h | Potency, µM (highest dose often 46.1 µM), for inactives: top-dose activity change, negative = cytotoxicity, hits mostly cytotoxic | actives 0.76% (n = 410,000) | AID 588856
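CellTiter-Glo luminescence gave cytotoxicity after 18 hours at 37 degrees C. The cells were HepG2 CAGA-GFP in 1% FBS DMEM, stimulated with 500 pg/mL TGF-beta after compound addition. %Activity was normalised to no-cell wells (complete cell-killing) and DMSO (no toxicity), and curves were fitted and classified.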
The depositor's hits bear a star; ? = inconclusive; . = not tested or not shown; [ ] = dose if it differs, or a comment. Hits are enriched below; roughly 17% of the tested compounds scored in any of these assays. Calls follow the shape of the dose curve; as a rule, active = well fitted curve in the direction sought with a large enough effect; inconclusive = small, poorly fitted or top-dose-only effect, or another doubt; inactive = no such curve, though single readings can be large; an effect the other way counts as inactive or inconclusive. Potency is read from the fitted curve at half-maximal effect.

SMILES | HT1080NT lethal | DT40 TDP1 no CPT | TGFb SMAD3 inh | HT1080 IDH1KD tx | TDP1 cell CPT | HepG2 viability
CCOCCn1c(=NC(=O)c2ccc3c(c2)OCCO3)sc2cc(OCC)ccc21 | . | 14.6µM* | 2.3% | . | ? | 2.0%
CC1CN(C(=O)CSc2nnc(-c3cccs3)n2N)CC(C)O1 (stereo not drawn) | -16.5% | -1.3% | -3.9% | 7.1% | 5.6% | -1.5%
CC1=C(C(=O)Nc2ccc(C)cc2C)C(c2ccc(Br)cc2)n2ncc(C(=O)Nc3cccc(C)c3)c2N1 (stereo not drawn) | . | ? | -17.4% | . | -3.8% | -4.7%
CC1=C(C(=O)Nc2ccccc2)C(c2ccccc2C)n2nc(SCC(=O)c3ccc(C)cc3)nc2N1 (stereo not drawn) | . | 18.4µM* | 17.9% | . | 5.8µM* | 5.1%
O=C(N[C@@H](Cc1ccccc1)C(=O)OCc1ccccc1)c1nc[nH]c1C(=O)NCc1ccccc1 | ? | ? | -10.9% | -13.9% | 18.4µM* | -17.9%
O=C(CN1C(=O)/C(=C\c2cccc(Cl)c2)Sc2ccccc21)NCCCN1CCOCC1 | 5.5% | 23.1µM* | -21.6% | -0.1% | 23.1µM* | -30.0%
COc1ccc(CNC(=O)COC(=O)CC2CC3CCC2C3)cc1OC (stereo not drawn) | -2.3% | ? | ? | -0.7% | -7.4% | -29.9%
Cn1c(=O)c2c(nc3n(-c4ccc(O)cc4)c(-c4ccc(Br)cc4)cn23)n(C)c1=O | . | -6.1% | 9.7% | . | -10.6% | -0.8%
CCCCCC(=O)N1C[C@H](O)[C@@H](n2cc(COC(=O)c3ccccc3)nn2)C[C@@H]1c1ccc(Cl)cc1 | -0.7% | 25.9µM* | -3.9% | 0.9% | ? | -7.0%
CC1(C)Cc2c(sc3nc(-c4cccs4)n(N)c(=O)c23)CO1 | ? | 23.1µM* | -16.8% | ? | 16.4µM* | -8.8%
CCOC(=O)c1c(Nc2ccc(OC)cc2)nnc(-c2ccccc2)c1-c1ccccc1 | . | 23.1µM* | ? | . | 23.1µM* | -4.2%
O=c1c2cc(N3CCOCC3)ccc2[nH]c(=S)n1CCCN1CCCCC1 | 2.7% | 3.0% | -17.5% | 11.2% | 6.4% | 22.5%
COC(=O)c1ccc2nc(-c3ccc(F)cc3)c(Cc3ccccc3OC)n2c1 | 12.6% | 18.4µM* | . | 9.4% | 20.6µM* | .
Cc1cc(C)cc(C(=O)N2CCC3(CC2)NCCc2[nH]cnc23)c1 | -3.2% | -4.3% | -1.7% | 0.0% | 0.6% | 1.6%
Cn1c(CCNC(=O)c2ccco2)nc2cc(NS(=O)(=O)c3ccccc3)ccc21 | -0.8% | ? | -24.1% | 0.3% | 20.6µM* | 4.3%
COc1ccc(C(CNC(=O)c2oc3cc(C)c(C)cc3c2C)N2CCCCC2)cc1 (stereo not drawn) | 16.0% | 9.2µM* | -2.5% | 6.6% | 13µM* | -1.5%
O=[N+]([O-])c1cc([N+](=O)[O-])c2nonc2c1Nc1ccc(O)cc1 | -1.4% | 20.6µM* | -9.9% | -3.9% | ? | -16.6%
O=C(CSc1c2c(nc3cc(Cl)ccc13)CCCC2)N1CCN(c2ccccc2)CC1 | . | 5.8µM* | ? | . | 7.31µM* | -90.5%
CC(=O)c1ccc(-c2cnc3c(NC=O)cc(-c4ccc(N5CCN(C)CC5)cc4)cn23)cc1 | 25.9µM* | 20.6µM* | ? | ? | ? | -32.5%
CCN(CC(=O)NC(C)(C)C)C(=O)CCl | 4.9% | 13µM* | -10.0% | 0.0% | 20.6µM* | -0.4%
COC(=O)C(c1ccccc1Cl)N1CCc2sccc2C1 (stereo not drawn) | . | 0.2% | . | . | ? | .
Cc1ccc(S(=O)(=O)N2CCC(=O)N(CCOCc3cccc(Cl)c3)CC2)cc1 | -0.5% | ? | -21.2% | -2.7% | ? | -6.7%
CC(=O)O[C@H]1[C@H](O)[C@H](Oc2c(O)c(C)c3c4c2[C@@H](C)CC[C@@H]4[C@@H](C)C[C@H]3C=C(C)C)O[C@@H](C)[C@H]1O | ? | 18.4µM* | 11.2µM* | ? | ? | -113.6%
CCCCNC(=O)COC(=O)c1ccc(Cl)c(S(N)(=O)=O)c1 | 4.3% | -1.5% | -5.4% | 10.6% | 3.6% | -25.8%
O=C(Nc1ccc(Nc2ccccc2)cc1)c1c(F)c(F)c(F)c(F)c1F | -2.7% | 6.51µM* | 21.0% | ? | 6.51µM* | -14.1%
SMILES | HT1080NT lethal | DT40 TDP1 no CPT | TGFb SMAD3 inh | HT1080 IDH1KD tx | TDP1 cell CPT | HepG2 viability
CC1(C(=O)NS(=O)(=O)c2ccc(C#N)cc2)CCN1C(=O)Cc1ccsc1 (stereo not drawn) | 22.2% | -10.7% | -0.3% | 15.4% | -14.5% | -29.0%
Cc1nc2nc(SCC(=O)N3CCOCC3)nn2c(C)c1Cc1ccccc1 | -1.3% | -19.6% | -17.1% | -8.1% | ? | -23.9%
Cc1cccnc1CN1CCN(C(=O)c2cc(COc3ccc4ncccc4c3)on2)CC1 | -5.7% | 7.31µM* | ? | ? | 5.8µM* | -0.7%
CC(C)C(C)/C=C/C(C)C1CCC2C3=CCC4CC(=O)CC[C@@]4(C)C3CC[C@]21C (stereo partly drawn) | . | -16.6% | . | . | 3.3% | .
CCOc1ccc(CC(=O)N/N=C/c2sccc2C)cc1 | 17.1% | -1.4% | -18.1% | 11.3% | -3.9% | -15.2%
Cc1nc2oc3c(NCC4CCCO4)ncnc3c2c2c1COC(C)(C)C2 (stereo not drawn) | 7.8% | -1.5% | 4.1% | 2.9% | -0.3% | -12.8%
O=C(NCc1ccc(Cl)c(Cl)c1)c1cc(C2CCCCN2C(=O)C2CCCCC2)on1 (stereo not drawn) | -14.3% | 18.4µM* | -28.8% | -23.2% | 16.4µM* | -5.6%
Cc1ccc(S(=O)(=O)N2CCOCC2)cc1C(=O)Nc1nc2ccccc2[nH]1 | 3.3% | ? | ? | 1.8% | -14.9% | 3.5%
CC(=O)Nc1cccc(C(=O)OC(C(=O)c2ccc(C)c(C)c2)c2ccccc2)c1 (stereo not drawn) | -4.3% | 16.4µM* | -15.7% | -21.3% | 16.4µM* | 6.0%
CCOc1ccc(CN2CCC(C(=O)Nc3cccc(-c4ccn[nH]4)c3)CC2)cc1Cl | 18.4µM* | ? | ? | ? | ? | -71.9%
O=c1c2cc(N3CCOCC3)ccc2[nH]c(=S)n1Cc1ccco1 | ? | 20.6µM* | 0.9% | ? | ? | 2.6%
COc1cc(/C=N/Nc2nc3ccccc3s2)cc([N+](=O)[O-])c1O | -6.6% | ? | -18.5% | 4.6% | ? | -23.2%
Cc1cc(=O)oc2cc(OCC(=O)NCCc3nc4ccccc4[nH]3)ccc12 | -3.8% | -14.8% | -3.5% | 5.5% | -21.3% | -2.6%
CCOC(=O)c1coc(C(=O)OCC)c1C(=O)OCC | 2.1% | 2.5% | 23.1% | 13.4% | -5.5% | 7.5%
COc1cccc(N(CC(=O)N2CCC(C)CC2)S(=O)(=O)c2ccc(C)cc2)c1 | . | 14.6µM* | -11.2% | . | 20.6µM* | -15.3%
